Each structure is given as a SMILES string. “And” between values parts separate entries of the source, which are not always exact repeats. Equal entries are not always repeated. This is part of a sample that, as a whole, favours compounds with a hit. Of some 83,000 tested, about 20% had one in any assay.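 How to read the values: 0–100, growth inhibition (40 = 60% inhibited); 0, no net growth; -100 to 0, cell death (-40 = 40% of starting cells died; -100 = all dead).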 The source made the active and inactive calls. How the source made its calls: active means growth percent below 10; inactive means the rest.

Experimental findings from PubChem BioAssay (NCI) are described below.

For the first assay, the system named is OVCAR-4 ovarian. The assay can be described thus: NCI-60 one-dose screen, 48 h (100 = growth as untreated, 0 = no growth, -100 = all killed). To be noted: 10 µM unless noted.
On to `Cc1ccc(S(=O)(=O)NCCCNc2nccc(-c3[nH]c(-c4ccccc4)nc3-c3ccc(F)c(O)c3)n2)cc1`, for which the growth was 107% (inactive).

For `COc1cc(-c2nc(-c3ccccc3)[nH]c2-c2ccnc(NCCCNS(=O)(=O)c3ccc(C(F)(F)F)cc3)n2)ccc1Cl`, the growth was 41.6% (inactive) and 39.1% (inactive).

In the case of `C#C[C@]1(O)CC[C@H]2[C@@H]3CC=C4c5sc(Nc6ncccc6C)nc5CC[C@]4(C)[C@H]3CC[C@@]21C`, the growth is 34.9% (inactive).

For `CCOC(=O)c1c(NC(=O)c2cccc(C(F)(F)F)c2)sc2c3c(ccc12)OCN(C)C3`, the growth is -44.2% (active).

Consider `COc1ccc(/C=N/NC(=O)CSc2nc(-c3cnccn3)cc(-c3cccs3)c2C#N)cc1`, for which the growth is 92.6% (inactive).

For `CCCCCCN1C=C/C(=C\C(=O)n2ccc3ccccc32)c2ccccc21`, the growth is 33.3% (inactive).

In the case of `Cc1ccc(C(=O)CSc2nc3ccccc3c(=O)n2C)cc1`, the growth was 52.4% (inactive).

Take `O=C(CCCCCCNC(=O)C(O)(O)C(F)(F)F)Nc1ccc(-c2ccccc2)cc1`: the growth was 36.6% (inactive).

Consider `COc1ccc(C2CC(c3cccc(OCCCCOc4cccc(C5=NN(C(C)=O)C(c6ccc(OC)cc6)C5)c4)c3)=NN2C(C)=O)cc1` (stereo not drawn), for which the growth is 20% (inactive).

`Cn1cc(-c2nc(N)nnc2-c2c[nH]c3ccc(Br)cc23)c2cc(F)ccc21`: the growth is 94.5% (inactive).

As to `Oc1[nH]c2ccc(Cl)cc2c1N=Nc1nc(N=Nc2c(O)[nH]c3ccc(Cl)cc23)nc(N2CCCCC2)n1`, the growth was 42.2% (inactive).

Regarding `CC(=O)Nc1cc(N2CCOCC2)c2nc(NC(=O)c3[nH]c(C)c(Cl)c3Cl)sc2c1`, the growth is -10.8% (active).

As for `C#CCN(C)CCCOc1ccc(NCc2ccc(/C=C/C(=O)NO)cc2)cc1Cl`, the growth was 22.4% (inactive).

In the case of `COC(=O)c1ccc(NC2=C(Cl)C(=O)c3nc(C)ccc3C2=O)cc1`, the growth was 58.5% (inactive).

For `Cc1ccc2c(n1)C(=O)C(Cl)=C(Nc1cc(C(F)(F)F)cc(C(F)(F)F)c1)C2=O`, the growth is -84.8% (active).

For the compound `COC(=O)c1cccc(NC2=C(Cl)C(=O)c3nc(C)ccc3C2=O)c1`, the growth was -97.6% (active).

Consider `COc1cc(C(C)=C(c2ccc(OCCN(C)C)cc2)c2ccc(OCCN(C)C)cc2)ccc1F`, for which the growth was 108% (inactive).

In the case of `N#Cc1c(-c2cccs2)cc(-c2cnccn2)nc1SCC(=O)N/N=C/c1ccncc1`, the growth is 111% (inactive).

On to `C#Cc1cc(OC)c(C(=O)Nc2ccc(F)cc2C(=O)Nc2cccc(S(=O)(=O)C(F)(F)F)c2)cn1`, for which the growth was 27.8% (inactive).

In the case of `NC1=NC2(CCCC2)N(c2ccc(S(=O)(=O)Nc3nccs3)cc2)C(N)=N1`, the growth was 110% (inactive).

For `Cn1cc(-c2nnc(N)nc2-c2c[nH]c3ccc(F)cc23)c2cc(Br)ccc21`, the growth is 50.1% (inactive).

`CCCN1C=C/C(=C\C(=O)n2ccc3ccccc32)c2ccccc21`: the growth was 49.9% (inactive).

On to `Cc1ccc2c(n1)C(=O)C(Cl)=C(Nc1ccc(C(C)C)cc1)C2=O`, for which the growth was -74% (active).

In the case of `COc1ccc2c(c1)C=CC1(O2)Oc2ccc(OC)cc2C=C1C` (stereo not drawn), the growth was 74.6% (inactive).

As to `NCCNC(=O)c1cccc(COc2ccccc2NC(=O)c2cc(Cl)c(Cl)[nH]2)c1`, the growth was 97.7% (inactive).

`Cc1cc(C)cc(NC2=C(Cl)C(=O)c3nc(C)ccc3C2=O)c1`: the growth was -5.74% (active).

Consider `Cc1nc(/N=C(N)/N=C(\N)c2cccc(Br)c2)sc1C`, for which the growth is 87.3% (inactive).

`Fc1ccc2nc(-c3cnn4cccnc34)sc2c1`: the growth was 63.5% (inactive).

`COc1ccc(C(=O)c2c(N)c(C#N)cn2-c2ccc(Cl)cc2Cl)cc1`: the growth is 103% (inactive).

`COc1ccc(C2CC(c3cccc(OCCCCOc4cccc(C5=NOC(c6ccc(OC)cc6)C5)c4)c3)=NO2)cc1` (stereo not drawn): the growth was 90.3% (inactive).

Consider `CCN(CC)CCOc1ccc(C(=C(C)c2ccc(OC)cc2)c2ccc(OCCN(CC)CC)cc2)cc1`, for which the growth is -24.4% (active).

On to `CN1CCN(c2ccc(Nc3nc(NCCCNS(=O)(=O)c4ccccc4)c4sccc4n3)cc2)CC1`, for which the growth was 56.5% (inactive).

Consider `CC1=C(C)C(=O)C(Nc2cccc(C(=O)OC(C)(C)C)c2)=C(Cl)C1=O`, for which the growth was 80.2% (inactive).

Consider `O=C(/C=C/c1cccc(F)c1)c1cccc(OCCCOc2cccc(C(=O)/C=C/c3cccc(F)c3)c2)c1`, for which the growth was 75.3% (inactive).

As to `CC(Nc1ncnc2ccc(-c3cnc4cnccn34)cc12)c1ccccc1` (stereo not drawn), the growth was 41.4% (inactive).

As to `CC1CC(=O)C2=C(C1)Nc1ccc(Br)cc1CC2c1c[nH]c2ccc(Br)cc12` (stereo not drawn), the growth was 74.4% (inactive).

With `C[C@@H]1OCC2(CCN(c3cnc(C(=O)Nc4cc(F)cc5cccnc45)cn3)CC2)[C@@H]1N`, the growth is 14.8% (inactive).

With `C#CCOc1ccccc1C(OC(=O)c1ccccc1)C(=O)NC(C)(C)C(C)(C)C` (stereo not drawn), the growth was 85.9% (inactive).

As for `O=C(CSc1nnc(-c2cccs2)n1-c1ccccc1)Nc1ccccc1F`, the growth was 95.1% (inactive).

In the next assay the test system is SK-OV-3 ovarian. The description is as above. To be noted: 10 µM unless noted.
On to `Cc1ccc(S(=O)(=O)NCCCNc2nccc(-c3[nH]c(-c4ccccc4)nc3-c3ccc(F)c(O)c3)n2)cc1`, for which the growth is 117% (inactive).

Regarding `COc1cc(-c2nc(-c3ccccc3)[nH]c2-c2ccnc(NCCCNS(=O)(=O)c3ccc(C(F)(F)F)cc3)n2)ccc1Cl`, the growth was 99.5% (inactive) and 55.1% (inactive).

`C#C[C@]1(O)CC[C@H]2[C@@H]3CC=C4c5sc(Nc6ncccc6C)nc5CC[C@]4(C)[C@H]3CC[C@@]21C`: the growth was -37.2% (active).

On to `CCOC(=O)c1c(NC(=O)c2cccc(C(F)(F)F)c2)sc2c3c(ccc12)OCN(C)C3`, for which the growth is 75.7% (inactive).

For `COc1ccc(/C=N/NC(=O)CSc2nc(-c3cnccn3)cc(-c3cccs3)c2C#N)cc1`, the growth was 75.6% (inactive).

For `CCCCCCN1C=C/C(=C\C(=O)n2ccc3ccccc32)c2ccccc21`, the growth was 59.9% (inactive).

`Cc1ccc(C(=O)CSc2nc3ccccc3c(=O)n2C)cc1`: the growth is 87.4% (inactive).

In the case of `O=C(CCCCCCNC(=O)C(O)(O)C(F)(F)F)Nc1ccc(-c2ccccc2)cc1`, the growth was -22.6% (active).

`COc1ccc(C2CC(c3cccc(OCCCCOc4cccc(C5=NN(C(C)=O)C(c6ccc(OC)cc6)C5)c4)c3)=NN2C(C)=O)cc1` (stereo not drawn): the growth is 83.5% (inactive).

For the compound `Cn1cc(-c2nc(N)nnc2-c2c[nH]c3ccc(Br)cc23)c2cc(F)ccc21`, the growth was 118% (inactive).

On to `Oc1[nH]c2ccc(Cl)cc2c1N=Nc1nc(N=Nc2c(O)[nH]c3ccc(Cl)cc23)nc(N2CCCCC2)n1`, for which the growth is 94.5% (inactive).

`CC(=O)Nc1cc(N2CCOCC2)c2nc(NC(=O)c3[nH]c(C)c(Cl)c3Cl)sc2c1`: the growth is 95.5% (inactive).

Take `C#CCN(C)CCCOc1ccc(NCc2ccc(/C=C/C(=O)NO)cc2)cc1Cl`: the growth is -11.3% (active).

Consider `COC(=O)c1ccc(NC2=C(Cl)C(=O)c3nc(C)ccc3C2=O)cc1`, for which the growth is 125% (inactive).

In the case of `Cc1ccc2c(n1)C(=O)C(Cl)=C(Nc1cc(C(F)(F)F)cc(C(F)(F)F)c1)C2=O`, the growth is 110% (inactive).

Regarding `COC(=O)c1cccc(NC2=C(Cl)C(=O)c3nc(C)ccc3C2=O)c1`, the growth was 87.6% (inactive).

Consider `COc1cc(C(C)=C(c2ccc(OCCN(C)C)cc2)c2ccc(OCCN(C)C)cc2)ccc1F`, for which the growth was 102% (inactive).

As for `N#Cc1c(-c2cccs2)cc(-c2cnccn2)nc1SCC(=O)N/N=C/c1ccncc1`, the growth was 109% (inactive).

Turning to `C#Cc1cc(OC)c(C(=O)Nc2ccc(F)cc2C(=O)Nc2cccc(S(=O)(=O)C(F)(F)F)c2)cn1`, the growth was -70.5% (active).

Take `NC1=NC2(CCCC2)N(c2ccc(S(=O)(=O)Nc3nccs3)cc2)C(N)=N1`: the growth was 114% (inactive).

`Cn1cc(-c2nnc(N)nc2-c2c[nH]c3ccc(F)cc23)c2cc(Br)ccc21`: the growth was 33.7% (inactive).

As to `CCCN1C=C/C(=C\C(=O)n2ccc3ccccc32)c2ccccc21`, the growth is 70.2% (inactive).

Turning to `Cc1ccc2c(n1)C(=O)C(Cl)=C(Nc1ccc(C(C)C)cc1)C2=O`, the growth was 106% (inactive).

`COc1ccc2c(c1)C=CC1(O2)Oc2ccc(OC)cc2C=C1C` (stereo not drawn): the growth is 57.2% (inactive).

As to `NCCNC(=O)c1cccc(COc2ccccc2NC(=O)c2cc(Cl)c(Cl)[nH]2)c1`, the growth was 111% (inactive).

For `Cc1cc(C)cc(NC2=C(Cl)C(=O)c3nc(C)ccc3C2=O)c1`, the growth is 107% (inactive).

Consider `Cc1nc(/N=C(N)/N=C(\N)c2cccc(Br)c2)sc1C`, for which the growth was 67.8% (inactive).

In the case of `Fc1ccc2nc(-c3cnn4cccnc34)sc2c1`, the growth is 81% (inactive).

For `COc1ccc(C(=O)c2c(N)c(C#N)cn2-c2ccc(Cl)cc2Cl)cc1`, the growth was 117% (inactive).

On to `COc1ccc(C2CC(c3cccc(OCCCCOc4cccc(C5=NOC(c6ccc(OC)cc6)C5)c4)c3)=NO2)cc1` (stereo not drawn), for which the growth is 106% (inactive).

`CCN(CC)CCOc1ccc(C(=C(C)c2ccc(OC)cc2)c2ccc(OCCN(CC)CC)cc2)cc1`: the growth was 96.4% (inactive).

As for `CN1CCN(c2ccc(Nc3nc(NCCCNS(=O)(=O)c4ccccc4)c4sccc4n3)cc2)CC1`, the growth is 122% (inactive).

Turning to `CC1=C(C)C(=O)C(Nc2cccc(C(=O)OC(C)(C)C)c2)=C(Cl)C1=O`, the growth was 103% (inactive).

For `O=C(/C=C/c1cccc(F)c1)c1cccc(OCCCOc2cccc(C(=O)/C=C/c3cccc(F)c3)c2)c1`, the growth was 124% (inactive).

Regarding `CC(Nc1ncnc2ccc(-c3cnc4cnccn34)cc12)c1ccccc1` (stereo not drawn), the growth was 60.6% (inactive).

As to `CC1CC(=O)C2=C(C1)Nc1ccc(Br)cc1CC2c1c[nH]c2ccc(Br)cc12` (stereo not drawn), the growth was 77.3% (inactive).

`C[C@@H]1OCC2(CCN(c3cnc(C(=O)Nc4cc(F)cc5cccnc45)cn3)CC2)[C@@H]1N`: the growth was 102% (inactive).

For `C#CCOc1ccccc1C(OC(=O)c1ccccc1)C(=O)NC(C)(C)C(C)(C)C` (stereo not drawn), the growth was 95.8% (inactive).

For the compound `O=C(CSc1nnc(-c2cccs2)n1-c1ccccc1)Nc1ccccc1F`, the growth was 96.4% (inactive).
